This is a sample that favours compounds with a hit; in the whole collection about 32% have one here.
CYP2C9 act: CYP2C9 (human) activation; recombinant CYP2C9, luciferin-H conversion, luminescence; active compounds read high; factor 1 = untreated enzyme, 0 = blocked; activation factor at 5 µM; 1.4% of 96,000 active; P11712;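 active = activation factor of 2 or more for CYP2C9 at a 5 µM dose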;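 also: 0 = sulfaphenazole-blocked wells and 1 = vehicle-only wells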
CYP2C19 inh: inhibitors of human CYP2C19; P33261; CYP2C19 Supersomes, luciferin-H EGE luminescence, 30 min; inhibition, % at 5 µM; 21% of 96,000 active;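 active = CYP2C19 inhibition above a set limit at 5 µM in the primary screen, cut at about 50% in these data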;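 also: plate controls were negative control wells for no effect and 2.5 mM tranylcypromine positive control for full effect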
Target sequence (P33261 whole entry, looked up): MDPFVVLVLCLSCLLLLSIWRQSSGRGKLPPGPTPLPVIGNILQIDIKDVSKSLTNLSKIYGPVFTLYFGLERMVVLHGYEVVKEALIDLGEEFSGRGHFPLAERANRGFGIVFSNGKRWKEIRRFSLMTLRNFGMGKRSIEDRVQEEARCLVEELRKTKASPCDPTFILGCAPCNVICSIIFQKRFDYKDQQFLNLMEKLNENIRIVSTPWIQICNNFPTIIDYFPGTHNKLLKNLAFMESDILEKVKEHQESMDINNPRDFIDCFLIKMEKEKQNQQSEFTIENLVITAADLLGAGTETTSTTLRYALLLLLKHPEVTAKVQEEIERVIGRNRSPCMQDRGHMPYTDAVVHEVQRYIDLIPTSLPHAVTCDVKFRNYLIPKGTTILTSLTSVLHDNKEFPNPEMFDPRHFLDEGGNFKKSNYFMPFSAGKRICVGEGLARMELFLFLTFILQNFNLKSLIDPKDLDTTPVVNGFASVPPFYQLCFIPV
PostGolgi ctrl: yeast control strain growth, post-Golgi counter-screen | efflux-deficient yeast background strain, growth absorbance A615, 16 h | inhibition, % at 10 µM | 5% of 98,000 active | AID 738
PostGolgi yeast: growth inhibition of a yeast mutant, post-Golgi transport screen; post-Golgi transport phenotypic cell assay; 0.9% of 98,000 active; inhibition, % at 10 µM; AID 739;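 also: yeast cells grown in 1536-well plates; yeast grown about 18 h at 30C before absorbance read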
CYP2C9 inhib: inhibitors of human CYP2C9. P11712. CYP2C9 Supersomes, luciferin-H conversion, luminescence. inhibition, % at 5 µM. 20% of 96,000 active. AID 777;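 active = blocking of liver enzyme CYP2C9 beyond about 50% at 5 µM, limit read from the data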
CYP2C19 activ: activators of human cytochrome P450 2C19; P33261; recombinant CYP2C19, luciferin-H EGE luminescence; active compounds read high; 0 = fully inhibited enzyme, 1 = untreated enzyme; activation factor at 5 µM; 96,000 tested, under 10 active; AID 1025;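 active = activation factor of at least 2 at 5 µM in the primary screen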;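 also: 0 = wells with 2.5 mM tranylcypromine and 1 = vehicle-only wells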
Active calls of the source: *; · = no result shown. Rule as the data show it, unless noted: active = inhibition above about 30%; inactive = the rest.

SMILES	CYP2C9 act	CYP2C19 inh	PostGolgi ctrl	PostGolgi yeast	CYP2C9 inhib	CYP2C19 activ
Cc1cc(=O)c2ccccc2[nH]1	1.6	-14	-3	-3	-59	1.1
COc1ccc(CN/C=C2\CCCCC2=O)cc1	1.1	3	-1	13	-5	1
Nc1cc(Cl)nc(N/N=C/c2ccccc2[N+](=O)[O-])n1	1.1	10	5	-2	-6	0.9
Fc1ccc(CSc2nc3ccccc3[nH]2)cc1	0.4	93*	12	14	56*	0.1
CN(C)S(=O)(=O)N(CC(=O)N(Cc1ccccc1)Cc1ccccc1)c1ccccc1	0.1	81*	34*	-6	85*	0.2
CCCCNC(=O)Nc1ccnn1C1CCCCC1	0.8	57*	-2	1	15	0.4
CCCCn1c(SCC(=O)NC(C)CC)nc2ccc(N3CCOCC3)cc2c1=O (stereo unspecified)	0.4	28	-2	0	60*	0.7
COC(=O)c1c(C(=O)OC)c(-c2ccc(C)cc2)n2c1CCC2	0.8	21	15	4	19	0.8
O=C(Nc1cccc(C(F)(F)F)c1)c1n[nH]c(Cn2cncn2)n1	0.5	10	3	2	51*	0.9
C=CCN1C(=O)C(Cc2ccc(C)cc2)S/C1=N/N=C/c1ccco1 (stereo unspecified)	0.7	5	13	-3	25	1
Cc1cc(Cl)ccc1Oc1cccc(C(=O)/C(C#N)=C/N(C)C)c1	0.8	70*	65*	5	23	0.3
CC(C)c1[nH]nc2c1C(Cc1ccccc1)C(C#N)=C(N)O2 (stereo unspecified)	0.4	95*	10	-3	57*	0
C=CCN1C(=O)C(Cc2ccccc2)S/C1=N/N=C/c1cccs1 (stereo unspecified)	0.3	23	38*	-7	68*	0.8
CCOC(=O)COc1cc2c(C(=O)OCC)c(C)oc2cc1Br	1	30	15	2	-1	0.7
O=C(Nc1ccc2c(c1)OCO2)C1CCCN1C(=O)Nc1cccc(F)c1 (stereo unspecified)	0.8	93*	7	0	20	0.1
CCN(CCNC(=O)C1CCN(S(C)(=O)=O)CC1)c1ccccc1	1.2	5	9	2	-18	1
Cn1c(=O)c2cc(S(=O)(=O)N3CCC(c4ccccc4)CC3)ccc2n(C)c1=O	0.3	20	-6	29	68*	0.8
COc1ccc(C2=CC(=O)OC3(CCCCC3)O2)cc1	0.1	95*	2	4	88*	0.1
C=CCc1cc(OC)ccc1OCC(O)CN1CCN(c2ccc(OC)cc2)CC1 (stereo unspecified)	1.1	15	45*	-6	-9	0.8
COC(=O)c1ccc(Oc2cc(C)nc(SC)n2)cc1	0.3	86*	10	-3	72*	0.1
CCN(CC)c1ccc(NC(=O)c2ccc(Br)o2)cc1	1.1	52*	0	-3	-9	0.5
O=C(Nc1nc2ccccc2n1Cc1ccc(Cl)cc1)c1ccco1	0.9	5	9	1	11	0.9
O=C(CP(=O)(CO)CO)c1ccc(Cl)cc1	1.2	-22	7	13	-19	1.2
COC(=O)C(CCCCN1C(=O)C2C3C=CC(C3)C2C1=O)N1C(=O)C2C3C=CC(C3)C2C1=O (stereo unspecified)	0.4	47	11	-3	59*	0.5
O=C(Nc1nnc(N2CCCCCC2)s1)c1cc(-c2ccc(Br)cc2)on1	0.8	-19	9	-6	15	1.2
SMILES	CYP2C9 act	CYP2C19 inh	PostGolgi ctrl	PostGolgi yeast	CYP2C9 inhib	CYP2C19 activ
Cc1noc(NS(=O)(=O)c2ccc(N/C=C\C(=O)c3ccncc3)cc2)c1C	0.8	2	8	-1	16	1
O=C1c2ccccc2C(Nc2ccc3nc(-c4cccnc4)[nH]c3c2)N1Cc1ccco1 (stereo unspecified)	0.1	26	14	1	93*	0.7
CSc1cccc(NC(=O)Nc2ccccc2)c1	0.7	44	48*	-4	28	0.6
O=c1c2c([nH]c3ccccc13)C(=C1CCCC1)CC2	0.9	1	3	-9	6	1
O=C(CSc1nnc(-c2cccs2)n1-c1ccccc1)NCc1ccc2c(c1)OCO2	0.1	68*	26	4	92*	0.3
Cc1ccc(OCCCC(=O)Nc2ccc(S(=O)(=O)Nc3cc(C)on3)cc2)cc1	0.5	7	11	9	48	0.9
O=C(c1ccc(F)cc1)n1ccc(-c2cnc(-c3ccccc3)s2)n1	1.2	0	-2	-8	-15	1
CCN1CCN(S(=O)(=O)c2cc(OC)ccc2OC)CC1	1.2	13	1	9	-18	0.9
O=c1c2ccccc2cnn1-c1ccc2ccccc2c1	1	2	15	10	3	1
COc1ccc(-c2cc(-c3ccc(OC)cc3)[nH]n2)cc1	0.8	26	33*	20	24	0.7
O=C(CC1(O)C(=O)Nc2ccccc21)c1ccccc1 (stereo unspecified)	1.2	7	0	0	-15	0.9
CC1=C(C)CC(C(=O)NNC(=O)c2ccccc2)C(C(=O)O)C1 (stereo unspecified)	1	-13	13	-7	-1	1.1
O=C(N1CCN(Cc2ccc3c(c2)OCO3)CC1)C12CC3CC(CC(C3)C1)C2	0.5	66*	·	·	50*	0.3
CC(C)c1cc(C(=O)Nc2cc(Br)ccc2O)no1	0.6	5	28	-8	39	1
COc1cc(C)nc(NC(=O)COc2ccc(Cl)cc2C)n1	1	34	-4	6	-3	0.7
CCN=C1SC(C(=O)Nc2ccc(Cl)c(Cl)c2)CC(=O)N1CC (stereo unspecified)	0.8	42	5	-2	16	0.6
COc1ccc(-c2nnc(SCC(=O)OC3CCCCC3)o2)cc1OC	1.6	1	7	-4	-63	1
COc1ccccc1C(c1nnnn1Cc1ccccc1)N1CCN(c2nc3ccccc3s2)CC1 (stereo unspecified)	0.4	47	7	5	56*	0.5
COc1ccccc1NC(=O)c1cn(C)c(=O)c2cc(OC)c(OC)cc12	0.7	1	8	3	28	1
CCOc1cc(C2c3c(n[nH]c3C)C(=O)N2c2ccc(Br)cc2)ccc1O (stereo unspecified)	0.3	81*	6	-5	71*	0.2
Cc1c(NC(=O)c2ccc3c(c2)C(=O)N(CC2CCCO2)C3=O)cccc1C(=O)O (stereo unspecified)	1	11	-6	3	1	0.9
O=C(NCCNc1ccc([N+](=O)[O-])cc1C(F)(F)F)c1ccccc1F	1.1	92*	-3	-3	-6	0.1

Assay outcomes (PubChem BioAssay)
